Pol eta inh: qHTS for Inhibitors of Polymerase Eta; recombinant Pol eta, fluorescent DNA replication assay; hit rate 1.2% among 390,000; Potency, µM (doses to about 114 µM), for inactives: at the top dose activity change, negative = inhibition, most hits filed as inhibitors; AID 588591, 2011; DNA polymerase eta (Homo sapiens), Q9Y253; note: potency is the fitted concentration of half-maximal effect; % is set by controls: 0 for no effect and ±100 for the full control effect
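Pol eta at 10 nM preincubated with compounds 15 min at room temperature; reaction started with fluorescent substrate (50 nM final) and read kinetically at 0 and 10 min.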
POLI inh: qHTS for Inhibitors of Polymerase Iota | Pol iota fluorescent replication assay, 10 min | Potency, µM (titrated, usually from 115 µM), for inactives: at the highest dose activity, negative = inhibition, most hits filed as inhibitors | hit rate 1% among 390,000 | AID 588590, 2011; note: potency is the fitted concentration of half-maximal effect
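Pol iota at 10 nM preincubated 15 min with compounds at room temperature; reaction started with fluorescent substrate, 50 nM final. Fluorescence read kinetically at 0 and 10 min; buffer-only wells as negative control.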
PI4K2A block: qHTS for small molecular inhibitors of PI4K2A; hit rate 0.13% among 420,000; activity change, negative = inhibition, % at 76.9 µM; Phosphatidylinositol 4-kinase type 2-alpha (Homo sapiens), Q9BTU6; purified PI4K2A, ADP-Glo luminescence, 1 h; active compounds read low; in the data active = activity change below about -50%; inconclusive = mostly about -30% to -49%;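 note: -100% = wells without enzyme as full effect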
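Compounds are screened against recombinant PI4K2A using PI as substrate and ATP, the latter dispensed at 300 microM. Reactions run one hour at ambient temperature before ADP-Glo detection; full inhibition defined by wells lacking enzyme.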
POLB inh: qHTS Assay for Inhibitors of DNA Polymerase Beta. P06746. Pol beta primer extension/strand displacement, fluorescence kinetic. Potency, µM (titrated, usually from 114 µM), for the others: at the highest dose activity change, negative = inhibition, most hits filed as inhibitors. hit rate 1.3% among 340,000. AID 485314, 2010; note: potency is the fitted concentration of half-maximal effect; % is set by controls: 0 for no effect and ±100 for the full control effect
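Values derive from four-parameter Hill fits of normalized kinetic data: reads at 0 and 10 min following addition of 50 nM substrate to 10 nM Pol beta preincubated 15 min with compound.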
POLK inh: qHTS for Inhibitors of Polymerase Kappa. Potency, µM (doses to about 107 µM), for the others: at the highest dose activity, negative = inhibition, most hits filed as inhibitors. AID 588579, 2011. DNA polymerase kappa (Homo sapiens), Q9UBT6. hit rate 0.53% among 400,000. purified Pol kappa, fluorescent DNA synthesis assay, 10 min; note: potency is the fitted concentration of half-maximal effect; % is set by controls: 0 for no effect and ±100 for the full control effect
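50 nM final substrate added after 15 min RT preincubation of 10 nM Pol kappa with compound; fluorescence read at 0 and 10 min.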
PI5P4K alpha inh: qHTS for Inhibitors of phosphatidylinositol 5-phosphate 4-kinase (PI5P4K). Phosphatidylinositol 5-phosphate 4-kinase type-2 alpha (Homo sapiens), P48426. PI5P4Kalpha enzyme, ADP-Glo luminescence, 60 min; active compounds read low. max response, %. hit rate 1.2% among 330,000. AID 652105, 2013; active = max response of -50% or lower; inconclusive = between -30% and -50%; inactive = -30% or higher; note: value at the top dose of about 77 µM; % is set by controls: 0 for no effect and ±100 for the full control effect
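ADP-Glo luminescence end-point read after a 60 min room-temperature kinase reaction of PI5P4Kalpha plus substrate, initiated with ATP at 5 microM final. Buffer: 0.038 M HEPES pH 7.4, EGTA, 0.1% CHAPS, 5% DMSO.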
ADP-Glo interf: qHTS for Inhibitors of PI5P4K: ADP-Glo counter assay | shares compounds with PI5P4K alpha inh | 1,100 tested, under 10 active | Potency, µM (series often up to 76.9 µM), without a hit: top-dose activity change, negative = inhibition, actives largely listed as inhibitors | ADP-Glo detection counter-screen, luciferase luminescence, no enzyme
* marks the source's active call; other numbers are inactive results; ? = inconclusive; nt = no result shown; [ ] = remark or other dose. Rows were chosen to be rich in hits. Some 2.8% of all compounds tested hit in one or more screens of this group. Unless noted, calls come from the whole dose curve; as a rule, active = well fitted curve in the direction sought with a large enough effect; inconclusive = small, poorly fitted or top-dose-only effect, or another doubt; inactive = no such curve, though single readings can be large; an effect the other way counts as inactive or inconclusive.

SMILES | Pol eta inh | POLI inh | PI4K2A block | POLB inh | POLK inh | PI5P4K alpha inh | ADP-Glo interf
COc1ccc(CN2C(=O)CN(S(C)(=O)=O)CC2(C)C(=O)Nc2c(C)cccc2C)cc1 (stereo not drawn) | nt | nt | -2 | nt | nt | 9 | nt
O=C(O)c1cccc(NC(=O)c2cn(-c3ccccc3)nc2-c2cc3ccccc3o2)c1 | ? | ? | -2 | ? | -28% | -53* | -8%
NC(=O)c1c(NC(=O)CN2CCN(S(=O)(=O)c3ccccc3)CC2)sc2c1CCC2 | ? | 13µM* | -15 | nt | ? | -65* | 0%
COC(=O)[C@]12C[C@H](CC(=O)NCC3CCCCC3)C(=O)N(Cc3cccc4ccccc34)C1=C[C@H](C(C)C)O[C@@H]2C1CC1 | nt | nt | -1 | nt | nt | nt | nt
COc1cccc(C(=O)N2CCC(Oc3cccnc3)CC2)c1 | nt | nt | 1 | nt | nt | nt | nt
COc1cc(OC)c(C2CC(=O)N3CN(c4ccc(C)cc4)CSC3=C2C#N)cc1OC (stereo not drawn) | -19% | -2% | -4 | 69% | -5% | -77* | -5%
COc1ccc(NC(=O)Nc2nnc(-c3ccncc3)s2)cc1 | 4% | 7% | -7 | ? | -20% | 0 | nt
COc1cc(-c2nc3ccccn3c2/N=C/c2ccccc2)ccc1O | -21% | ? | -3 | -4% | -8%[60.1 µM] | nt | nt
COc1ccc(/C=C/C(=O)c2cc(C(=O)/C=C/c3ccc(OC)cc3)c(O)cc2O)cc1 | nt | 3% | nt | nt | 6% | nt | nt
CCn1nnc2cc(C(=O)Nc3cc(C)ccc3C)ccc21 | -8% | 28% | -3 | 13% | 4% | nt | nt
CCN(c1ccccc1)S(=O)(=O)c1ccc(Oc2ccccc2C(C)=O)nc1 | -25% | 2% | 4 | nt | 1% | 0 | nt
O=C(COC(=O)C1CCCCC1)Nc1ccccc1OC(F)F | -19% | 81% | 2 | 22% | -15% | -68* | -5%
COc1ccc(CCNC(=O)C2CC(c3cccc(F)c3)=NO2)cc1 (stereo not drawn) | 1% | 4% | 1 | -9% | 1% | ? | -5%
Cc1nnc(SCC(=O)N2N=C(c3ccc(Cl)cc3)CC2c2ccco2)[nH]c1=O (stereo not drawn) | ? | ? | -7 | 20µM* | 50µM* | -64* | 1%
CCC(C)c1nc2ccsc2c(N2CCOC2=O)c1-c1ccccc1 (stereo not drawn) | -9% | 8% | 6 | nt | 0% | -54* | 2%
Cc1nn2c(=O)[nH]cnc2c1Cl | ? | nt | -3 | nt | nt | -59* | 3%
O=C(CSc1ccccc1)Nc1nnc(COc2ccc(Cl)cc2)s1 | ? | 40% | -5 | 20µM* | -25% | -53* | -7%
COCCN(CC(=O)NCC1CCCO1)C(=O)CCC(=O)Nc1ccccn1 (stereo not drawn) | -10% | -14% | -8 | 30% | -15% | -51* | 1%
COc1cccc(NC(=O)C2CCCN2C(=O)Nc2cccc3c2OCO3)c1 (stereo not drawn) | nt | nt | -1 | nt | nt | nt | nt
CCN(CC)CCCCCC(=O)Nc1ccccc1C(=O)Nc1ccccc1 | -19% | -31% | 0 | 33% | -22% | -19 | -4%
COCc1c(C(=O)N2CCc3ccccc32)oc2ccccc12 | -98% | 79µM* | -1 | -11% | ? | -77* | 0%
O=C(COC(=O)c1ccc(NS(=O)(=O)c2cccs2)cc1O)Nc1nc2ccccc2s1 | -19% | 1% | -5 | ? | -5% | -69* | 5%
Cc1ccc(NS(=O)(=O)c2ccc(/C=C/C(=O)O)cc2)cc1Cl | -16% | 104% | -1 | -7% | -18% | -10 | nt
CCOC(=O)[C@]12CCCC=C1N(Cc1ccccc1)C(=O)[C@H](CC(=O)NCCCOC)C2 | nt | nt | 0 | nt | nt | -57* | -1%

Screening results from PubChem BioAssay.
